From PubChem BioAssay (NCATS) come the findings set out here.

Inconclusive results are not listed. Entries that show only a call come without a potency. Active and inactive are the calls of the source. The call rests on the fitted dose curve; in most records, active means well fitted inhibition curve with a large enough effect; inconclusive means small, poorly fitted or top-dose-only effect; inactive means no such curve, though single readings can be large or run the other way.

This assay in a line: qHTS assay for measurement of the activity of small molecule inhibitors on Zika virus induced Caspase-3 activity in human iPSC derived neural progenitor cells (hNPCs) (AID 1224857). Further: nearly all actives have a fitted effect of over 65% in size. The conditions noted are these: hNPCs ZIKV-induced caspase-3/7, Caspase-Glo luminescence, 6 h; series mostly up to 45.7 µM. The source says: National Center for Advancing Translational Sciences [NCATS]
Johns Hopkins University School of Medicine
Increase in the Caspase-3 activity indicates an activation of apoptosis cell death pathway caused by Zika virus infection in certain types of neuronal cells including human neural progenitor cells (hNPCs), astrocytes, and astrocytoma cell line (SNB-19). This cell-based caspase-3 activity assay measures the increased caspase-3 activity in the human iPSC derived neural progenitor cells (hNPCs) after a 6-hour Zika virus infection with a luminescence readout. A decrease in the luminescence signal in this assay by small molecule treatment indicates an inhibitory effect of that small molecule on the Zika virus induced caspase-3 activity that may correlate with its effect on reduction of Zika virus caused cell death.
The medium for hNPCs consists of DMEM/F12, N2 supplement (ThermoFisher, Cat.# 17502048), NEAA (ThermoFisher, Cat. # 11140050), 2 ug/ml heparin, 2 uM cyclopamine, and B27 (ThermoFisher, Cat. # 17504044). A Caspase-Glo 3/7 assay kit (catalog number G8092; Promega, Madison, WI) was used to detect caspase-3 activity induced by Zika virus infection in human cells. The reagent mixture was reconstituted as described in the protocol from the manufacturer. Polystyrene tissue culture treated and PDL coated white plates were obtained from Greiner Bio-One (Monroe, NC). Cells were seeded in 384- or 1536-well assay plates and cultured at 37 C with 5% CO2 for 16 to 20 hours. The typical cell seeding density in the 1536-well plate assay is 350 cells/well in 3 ul medium for hNPCs in tissue culture treated plates. Compounds were added to cells and incubated for one hour before addition of ZIKV solution to cells (2 FFU/cell). After incubation at 37 C with 5% CO2 for 6 hours, the reagent mixture of Caspase-Glo 3/7 assay kit was added to each well, followed by incubation at room temperature for 30 minutes. The luminescence intensity of the assay plates was measured using a ViewLux plate reader (PerkinElmer). Data were normalized by using the cell-containing wells without ZIKV as a negative control (0% induction of caspase 3/7 activity) and wells containing ZIKV infected cells (Caspase-3 activity induced) as a positive control (100% induction of caspase 3 activity). The percentage inhibitions of the increased Caspase-3 activity by small molecule inhibitors were then calculated.
In general terms: qHTS replaces the single test concentration by a dilution series.
With `NC1C=CC=C(C(=O)O)C1` (stereo not given), the Potency entry was “inactive”.

`CCCc1c(OCCCOc2ccc(OCC(=O)O)cc2)ccc(C(C)=O)c1O`: the Potency result was “inactive”.

For `COc1ccc2c(c1)c(CC(=O)O)c(C)n2Cc1ccc(Cl)cc1`, the Potency result is “inactive”.

For `CCSC(=N)N`, the Potency entry is “inactive”.

Regarding `Cc1cccc(C2CN(C)CCc3c2cc(O)c(O)c3Cl)c1` (stereo not given), the Potency entry is “inactive”.

As to `NCCCNCCCCNCCCN`, the Potency result was “inactive”.

On to `O=C(O)c1cc(=O)cc(C(=O)O)[nH]1`, for which the Potency result was “inactive”.

As to `N[C@@H](CCC(=O)N[C@H](CSN=O)C(=O)NCC(=O)O)C(=O)O`, the Potency entry is “inactive”.

Take `NCCS(=O)O`: the Potency entry was “inactive”.

Regarding `COc1cc([C@@H]2c3cc4c(cc3[C@H](O)C3COC(=O)[C@@H]32)OCO4)cc(OC)c1OC` (stereo not given in full), the Potency result was “inactive”.

For the compound `CC(C)NC[C@H](O)COc1ccc(CC(N)=O)cc1`, the Potency result is “inactive”.

As for `NCCCCN=C(N)N`, the Potency result is “inactive”.

With `COc1cc(/C=C(\C#N)C(=O)Nc2nnc(C(F)(F)F)s2)ccc1OCc1ccc(C(F)(F)F)cc1C(F)(F)F`, the Potency result is “inactive”.

As for `N[C@@H](CS(=O)O)C(=O)O`, the Potency result was “inactive”.

Take `CC(C)[C@@H]1CC[C@@H](C)C[C@@H]1P(=O)(c1ccccc1)c1ccccc1`: the Potency entry is “inactive”.

Consider `COc1cc2c(CCNC(C)=O)c[nH]c2cc1O`, for which the Potency result is “inactive”.

Turning to `C=CC[C@H](N)C(=O)O`, the Potency entry was “inactive”.

For `CN[C@H](CC(=O)O)C(=O)O`, the Potency entry was “inactive”.

Regarding `NC1CCN(O)C1=O` (stereo not given), the Potency result was “inactive”.

For the compound `CNc1cc(NS(=O)(=O)c2ccc(N)cc2)nc(NC)n1`, the Potency result was “inactive”.

As for `C/C(=C\c1ccc(C(=O)O)cc1)c1ccc2c(c1)C(C)(C)CCC2(C)C`, the Potency result was “inactive”.

For `CC[N+](CC)(CC)CC(=O)Nc1c(C)cccc1C`, the Potency result is “inactive”.

For `CNCCc1cnc(CCC(c2ccccc2)c2ccccc2)[nH]1`, the Potency result is “inactive”.

For the compound `N=C(N)c1ccccc1`, the Potency result is “inactive”.

Regarding `CCN(CC)CCCCCCCCOC(=O)c1cc(OC)c(OC)c(OC)c1`, the Potency result was “inactive”.

As to `O=C(O)Cc1ccc(O)c(O)c1`, the Potency result was “inactive”.

Take `CC(C)NC[C@H](O)COc1cccc2ccccc12`: the Potency entry is “inactive”.

For the compound `CNc1ncnc2c1ncn2[C@H]1C[C@H](OP(=O)(O)O)[C@@H](COP(=O)(O)O)O1`, the Potency result is “inactive”.

As to `CC(C)NCC(O)COc1ccc(CC(N)=O)cc1` (stereo not given), the Potency entry is “inactive”.

Turning to `Nc1ncnc2c1c(-c1ccc(Oc3ccccc3)cc1)cn2C1CCCC1`, the Potency entry is “inactive”.

As to `NC(=O)CNCCC(c1ccccc1)c1ccccc1`, the Potency result was “inactive”.

Regarding `NCC(O)c1ccc(O)c(O)c1` (stereo not given), the Potency result was “inactive”.

On to `NC(Cc1cccc(-c2ccccc2CP(=O)(O)O)c1)C(=O)O` (stereo not given), for which the Potency result was “inactive”.

On to `c1ccc(C2CN3CCSC3=N2)cc1` (stereo not given), for which the Potency result was “inactive”.

In the case of `CC(/C=C/c1cccc(Oc2ccc(F)cc2)c1)N(O)C(N)=O` (stereo not given), the Potency entry is “inactive”.

For `CC1CCN(CC[C@H]2CCCN2S(=O)(=O)c2cccc(O)c2)CC1`, the Potency entry was “inactive”.

Turning to `NC[C@@H]1O[C@H](c2ccccc2)Cc2c1ccc(O)c2O`, the Potency entry was “inactive”.

On to `CN1CCN(c2nc3cc(C(F)(F)F)ccc3n3cccc23)CC1`, for which the Potency result is “inactive”.

For the compound `c1ccc(CN2CCC3(CCCc4ccccc43)CC2)cc1`, the Potency entry was “inactive”.

On to `O=C(O)c1cccnc1C(=O)O`, for which the Potency entry was “inactive”.
